Assay outcomes deposited in PubChem BioAssay by National Center for Advancing Translational Sciences (NCATS).
HEK293 tox – qHTS of GLP-1 Receptor Inverse Agonists: Cytotox Screen; HEK293 cAMP-luciferase reporter cells, luminescence, 24 h; Potency, µM (doses to about 38.3 µM), without a hit: at the top dose activity change, negative = inhibition, hits mostly inhibitors; 0.13% of 410,000 active; AID 624418, 2012;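 also: loss of luciferase light is scored as toxicity; potency is read from the fitted curve at half-maximal effect; % is scaled to controls: 0 for no effect and ±100 for the full control effect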
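Step one: seed cells (200 cells/uL, DMEM with 10% Nu serum, 1% pen-strep). Step two: 12-hour incubation at 37 deg C. Step three: pin 23 nL compound, incubate 24 hr. Step four: add luciferase reagent, read luminescence 12 min later.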
LDHA inh – qHTS assay for inhibitors of human lactate dehydrogenase; L-lactate dehydrogenase A chain (Homo sapiens), P00338; purified LDHA, NADH/diaphorase-resazurin fluorescence; stronger effect = lower value; activity change, % (values are at about 110 or 230 µM); 0.15% of 480,000 active; in the data active = activity change below about -30%; inconclusive = mostly about -25% to -30%;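 also: plate controls were DMSO wells for no effect and wells without enzyme for full effect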
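Resorufin fluorescence (ex540/em590), read at 0 and 20 min after diaphorase/resazurin addition, reports the NADH left after a 5 min room-temperature reaction of 2 nM human LDH5 with 0.06 mM NADH and 0.2 mM pyruvate.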
p53 reactivator – qHTS assay for re-activators of p53 using a Luc reporter | H1299 p53-A138V BP100-luciferase reporter, luminescence, 24 h | AID 504706, 2011 | 0.063% of 320,000 active | Potency, µM (doses to about 92.2 µM), inactives show top-dose activity change, positive = activation, usual class: activators; also: potency is read from the fitted curve at half-maximal effect; % of control where 0% means no effect; nearly all actives have a fitted effect of over 45% in size
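p53-null H1299 cells stably carrying temperature-sensitive p53-A138V and a BP100-luciferase reporter were pinned with compounds (4-point, 1:5 series) and held 24 hrs at 37 deg C. Luminescence was read 10 min after detection reagent.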
GLP1R ag – qHTS of GLP-1 Receptor Agonists. Glucagon-like peptide 1 receptor (Homo sapiens), P43220. HEK293 GLP-1R CRE-luciferase, luminescence, 4-6 h; cells express a hypersensitive GLP-1R form. Potency, µM (doses to about 45.6 µM), inactives show at the highest dose activation, actives largely listed as activators. 0.007% of 380,000 active; also: potency is read from the fitted curve at half-maximal effect; % of control where 0% means no effect
GLP1R inv ag – qHTS of GLP-1 Receptor Inverse Agonists (Inhibition Mode). Glucagon-like peptide 1 receptor (Homo sapiens), P43220. HEK293 GLP-1R CRE-luciferase, luminescence, 24 h; GLP-1R form is constitutively active. Potency, µM (highest dose often 38.3 µM), inactives show at the highest dose activity change, negative = inhibition, hits mostly inhibitors. 1.6% of 410,000 active; also: potency is read from the fitted curve at half-maximal effect; % is scaled to controls: 0 for no effect and ±100 for the full control effect; nearly all actives have a fitted effect of over 55% in size
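GLP-1R inverse agonism mode: basal reporter luminescence in engineered HEK293 cells measured after one day of compound exposure at 37 deg C, with a 12 min room-temperature detection step.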
ClpP mod – qHTS Assay for Activators of ClpP | Potency, µM (highest dose often 57.5 µM), for inactives: at the top dose activity change, negative = active | 1.9% of 340,000 active | purified B. subtilis ClpP, FRET peptide cleavage, 20 min | AID 651965, 2013 | ATP-dependent Clp protease proteolytic subunit (Bacillus subtilis (strain 168)), P80244; active = well fitted falling curve with a large enough effect; inconclusive = small, poorly fitted or top-dose-only effect; inactive = no such curve, though single readings can be large or run the other way; also: potency is read from the fitted curve at half-maximal effect; the source files actives as falling curves though it sought activators and does not explain the sign; nearly all actives have a fitted effect of over 65% in size
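ClpP 10 microg/mL final, pH 8 Tris/KCl buffer with BSA, glycerol, Tween-20; compound pinned in; FRET-FV substrate; RT 20 min; Ex320/Em430; ΔFRET vs ADEP 5.8 microM, DMSO, no enzyme.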
* = called active by the depositor; ? = inconclusive; nt = no result shown. Rows were chosen to be rich in hits. Some 2.9% of all compounds tested hit in one or more screens of this group. Unless noted, calls follow the shape of the dose curve; as a rule, active = well fitted curve in the direction sought with a large enough effect; inconclusive = small, poorly fitted or top-dose-only effect, or another doubt; inactive = no such curve, though single readings can be large; an effect the other way counts as inactive or inconclusive.

SMILES	HEK293 tox	LDHA inh	p53 reactivator	GLP1R ag	GLP1R inv ag	ClpP mod
CCCCNC(=S)N(Cc1c(C)noc1C)c1ccccc1	-7.9%	-9.6	16.5%	-3.9%	-12.9%	3.98µM*
COc1ccc(NC(=O)CSc2nnc3ccc(-c4ccccn4)nn23)cc1	-12.2%	-2.4	5.0%	-6.5%	14.7%	15.8µM*
CCOC(=O)c1cc(-c2ccc(F)cc2)n(CCC(=O)NCc2ccc(C)cc2)c1C	-5.9%	-7.6	nt	nt	10µM*	0.9%
CC1(C)CC2CC(C)(CN2C(=O)Cc2ccccc2)C1 (configuration not stated)	-26.8%	0.3	26.3%	-4.5%	?	1.0%
CSc1ccccc1C(=O)N(C)C(c1ccccc1)c1ccccc1	-3.0%	-0.9	-1.1%	4.8%	8.91µM*	nt
COc1ccc(CNC(=O)Nc2cccc3ccccc23)cc1	3.1%	0.9	3.4%	-9.3%	-1.3%	31.6µM*
O=C(CSc1nc2c(sc3ccccc32)c(=O)n1CCCN1CCCC1)NCc1ccco1	?	-1.1	11.1%	7.7%	10µM*	nt
CC(=O)Nc1ccc(CCNC(=O)c2ccc3ccccc3c2O)cc1	9.9%	4.8	nt	12.9%	-8.5%	25.1µM*
COC(=O)c1ccccc1NC(=O)NC1CCN(Cc2ccccc2)CC1	-10.4%	-11.1	-14.3%	3.6%	-2.6%	28.2µM*
CN1CCO/C1=C(\C(Cl)=C(Cl)Cl)[N+](=O)[O-]	6.5%	4.2	-2.1%	-0.7%	2.7%	nt
CCOc1ccc(NC(=O)c2cccc3ccccc23)cc1	?	-2.7	-0.9%	0.9%	-24.0%	-3.4%
O=C(Oc1ccccc1)N1CCN(c2ccccc2F)CC1	16.7%	4.0	11.3%	6.1%	?	-1.2%
Cc1ccc(C(=O)Nc2ncc([N+](=O)[O-])s2)cc1	-23.7%	-3.1	nt	-6.5%	1.12µM*	-4.1%
COc1cc(C(=O)N2CCN(C(=O)c3cccc4ccccc34)CC2)cc(OC)c1OC	-0.9%	-6.5	-2.3%	6.9%	13.5%	nt
O=C(c1cnn2c1NC(c1ccco1)CC2C(F)(F)F)N1CCN(c2cccc(Cl)c2)CC1 (configuration not stated)	?	3.5	-0.3%	-10.7%	2.24µM*	1.4%
Cc1ccc(-c2nnc3c(C(F)(F)F)nc4ccccc4n23)cc1	14.8%	-0.6	8.8%	1.9%	0.0%	12.6µM*
CC(CNC(=O)Cn1ccc2cc(S(=O)(=O)N3CCCCCC3)ccc21)c1ccccc1 (configuration not stated)	-8.1%	-3.9	nt	nt	11.2µM*	-22.5%
COCOc1cccc(CN2CCC(C)(Oc3cccc(C#N)c3)C2)c1 (configuration not stated)	2.6%	4.7	nt	1.3%	?	-4.0%
CCN1CCN(c2ccc(S(=O)(=O)N3CCCCC3)cc2NC(=O)/C=C/c2ccc(F)cc2)CC1	-27.4%	-15.3	-2.8%	-4.0%	?	0.6%
COC(=O)[C@]12CCCCC=C1N(CCC1=CCCCC1)C(=O)[C@H](CC(=O)NCC13CC4CC(CC(C4)C1)C3)C2	-7.0%	-0.3	nt	-1.8%	?	-1.1%
CC(C)(C)C1COc2ccccc2N1C(=O)c1ccccc1Cl (configuration not stated)	-10.2%	-0.8	-4.2%	2.4%	8.91µM*	1.5%
Cc1ccc2c(c1)C(C)CC(C)(C)N2C(=O)CN1CCN(C)CC1 (configuration not stated)	-3.0%	-40.0*	-1.8%	-1.9%	-25.6%	1.2%
Cc1[nH]n2c(=O)c3c(nc2c1-c1cccc2ccccc12)CCC3	-19.5%	-0.5	-1.3%	-13.2%	?	?
CCc1ccc(CN2CCc3nc(N4CCN(CC)CC4)ncc3C2)cc1	-2.2%	-7.4	nt	nt	5.01µM*	-1.8%
Cc1ccc(S(=O)(=O)NCCN2CCOCC2)s1	-18.1%	-3.0	-1.6%	0.0%	0.5%	-0.2%
SMILES	HEK293 tox	LDHA inh	p53 reactivator	GLP1R ag	GLP1R inv ag	ClpP mod
Cc1cc(NC(=O)CSc2nc3c(sc4ccccc43)c(=O)n2CCCN2CCOCC2)n[nH]1	5.01µM*	-7.9	3.6%	19.1%	0.0%	-10.7%
O=C(c1cccc2ccccc12)N1CCN(Cc2ccccc2F)CC1	-4.9%	-14.9	nt	-5.8%	?	0.4%
O=C(CSc1nc2ccccc2nc1Cc1ccc(Cl)cc1)N1CCCCC1	-0.3%	-7.1	nt	nt	10µM*	-4.9%
Cc1ccc(NC(=O)C2(c3ccc([N+](=O)[O-])cc3)CCCC2)cc1	-25.0%	-1.4	-13.7%	-2.2%	10µM*	1.1%
COc1ccc(-n2c(N)c(C(=O)NCc3ccco3)c3nc4ccccc4nc32)cc1OC	-1.0%	-0.6	-14.3%	13.9%	9.4%	nt
Cc1ccc(-n2c(SCC(=O)NCc3ccc(F)cc3)nc3c([nH]c4ccccc43)c2=O)cc1	-1.2%	-8.4	nt	-2.7%	?	31.6µM*
COc1ccc2nc(C)c3c(c2c1)OC(C)C3 (configuration not stated)	-5.0%	-2.7	-4.3%	-2.6%	5.0%	?
CCCc1c(C(=O)N/N=C/C(C)=C/c2ccccc2)nnn1-c1nonc1N	-1.4%	0.4	-5.3%	-0.1%	-10.5%	0.5%
O=C(OCc1nnc(-c2ccccc2)o1)c1cc(S(=O)(=O)N2CCOCC2)ccc1F	10.9%	-2.9	3.6%	-6.0%	-16.5%	-0.9%
CCN(CC)C(=O)Cc1c(O)c2ccccc2[nH]c1=O	-9.6%	-0.5	1.6%	-0.5%	36.1%	3.5%
O=C(C1CCN(c2ncnc3nc[nH]c23)CC1)N1CCCCCC1	nt	10.4	nt	nt	nt	nt
CC(NC(=O)c1cccc(S(=O)(=O)N2CCN(Cc3ccccc3)CC2)c1)c1ccc(Br)cc1 (configuration not stated)	7.3%	-1.8	-9.1%	-15.4%	?	25.1µM*
CC(Sc1cc(C(=O)NC2CC2)c2ccccc2n1)C(=O)NC1CCCC1 (configuration not stated)	nt	10.9	nt	nt	nt	nt
COc1cc(C(=O)OC(C)CN2CCCC2)cc(OC)c1OC (configuration not stated)	-15.2%	-2.2	nt	2.2%	2.7%	-11.4%
COc1ccc(CCNc2ncnc3c2c(-c2ccccc2)cn3-c2cccc(Cl)c2)cc1OC	-6.5%	2.0	nt	nt	10µM*	?
